# Source: PubChem
# Compounds with a hit are over-represented: about 0.86% of the library has one in this group of screens.
# CDC25B CDK2 inh: human CDC25B-CDK2/CyclinA binding inhibition; AID 1259370; 0.72% of 94,000 active; HTRF CDC25B-CDK2/CyclinA binding, anti-His/anti-Flag; hits give high values; P30305+P24941; z-score (concentration not given with the values); in the data active = z-score above about 3.2
# TAR Tat displ: HIV-1 TAR-Tat binding disruption; HIV-1 TAR RNA, Tat peptide displacement FRET; hits give high values; z-score (concentration not given with the values); 0.6% of 100,000 active; AID 1259389; active = z-score of 3 or more in at least 2 runs
# A number is an active result; i = inactive; nt = not tested or not shown.
SMILES,CDC25B CDK2 inh,TAR Tat displ
O=C(O)C1Cc2c([nH]c3ccccc23)CN1 (configuration not stated),15.9,nt
CCCCOC(=O)C1=C(C)NC2=C(C(=O)CC(C)(C)C2)C1c1cc2c(cc1Br)OCO2 (configuration not stated),i,i
O=C1CC(c2cccs2)Cc2nc(NCCSc3ccc(Cl)cc3)ncc21 (configuration not stated),21,i
CCS(=O)(=O)N1CCCc2ccc(NS(=O)(=O)c3cc(F)ccc3F)cc21,nt,i
COc1ccc(-c2noc(CNS(=O)(=O)c3ccc(OC)cc3)n2)cc1,i,i
Cc1cc(-c2ccc(=O)[nH]n2)cc(S(=O)(=O)N2CCN(c3ccccc3)CC2)c1C,nt,i
CCc1ccccc1N1CSC2=C(C#N)C(c3ccccc3)CC(=O)N2C1 (configuration not stated),6.9,i
Fc1ccc(C2Nc3cccc4cccc(c34)N2)cc1,i,12.7
Cc1ccc(N2C(=O)c3ccccc3C2Nc2cccnc2)nc1 (configuration not stated),12,i
COc1ccc(S(=O)(=O)c2cnc3cc(OC)c(OC)cc3c2N2CCCCC2)cc1,i,i
CSc1ccc(NC(=O)NCCCN2CCc3ccccc3C2)cc1,i,i
CN(C)c1ccc(-c2nc3c(c(=O)[nH]2)Cc2cc(F)ccc2O3)cc1,i,i
N#CC1=C2SCN(c3cccc(Cl)c3)CN2C(=O)CC1c1cccc(F)c1 (configuration not stated),8.4,i
Fc1ccc(NC(=S)Nc2cccc3c(NC(=S)Nc4ccc(F)cc4)cccc23)cc1,18,nt
CC(=O)N1c2ccc(S(=O)(=O)NCc3cccs3)cc2CC1C (configuration not stated),nt,i
COc1ccc(C2CC(=O)N3CN(Cc4ccco4)CSC3=C2C#N)c(OC)c1 (configuration not stated),5.93,i
O=S(=O)(c1ccc2[nH]c3c(c2c1)CCCC3)N1CCCCC1,nt,i
COc1ccc(C2SCC(=O)N2c2ccc(OC)c(Cl)c2)cc1 (configuration not stated),i,nt
Cc1ccc(-c2onc(C)c2C)cc1S(=O)(=O)Nc1cccc(C)c1C,nt,i
Cn1cc(S(=O)(=O)N2CCc3ccccc32)cc1C(=O)NCc1ccco1,i,i
N#CC1=C2SCN(c3ccc(Br)cc3)CN2C(=O)CC1c1ccccc1 (configuration not stated),6,i
O=C(OCc1cc(=O)n2nc(C3CC3)sc2n1)c1ccc2c(c1)OCO2,nt,i
Cc1ccc(-n2c(C)nc3c(cnn3-c3ccc(Cl)cc3)c2=O)cc1C,i,nt
Cc1cc2nc(NC3=NCN(CCN4CCOCC4)CN3)nc(C)c2cc1C,11.5,nt
Cc1ccc(C)n1-c1ccc(Cl)cc1C(=O)O,i,14
SMILES,CDC25B CDK2 inh,TAR Tat displ
CCCCN(CC)CCNC(=O)C1CC2CCCN2C12C(=O)Nc1ccccc12 (configuration not stated),nt,i
CCOc1cccc2c1OC(c1ccc(OC)cc1)N1N=C(c3ccco3)CC21 (configuration not stated),i,i
CC(C)NC(=O)Cn1ncc2c3ccccc3n(C)c2c1=O,i,i
O=C(NCCN1CCN(c2cccc(Cl)c2)CC1)Nc1ccc(Cl)cc1,i,i
NC(=O)C1CCN(C(=O)c2cccc3sc(N4CCCc5ccccc54)nc23)CC1,i,i
CC(C)c1ccc(-c2c(Nc3ccc(F)cc3)c(=O)c2=O)cc1,nt,i
CC1CC(C)CN(c2cc(NCCCC(=O)O)c3c4c(onc24)-c2ccccc2C3=O)C1 (configuration not stated),3.04,i
Cc1cccc(C2Nc3c(C(=O)O)cccc3C3C4CCC(C4)C23)c1 (configuration not stated),i,i
CC1CCN(C(=O)CSc2nc(-c3ccco3)nc3cc(=O)[nH]n23)CC1,nt,9.2
CN1C(=O)CSc2ccc(NC(=O)NCc3ccc(F)cc3)cc21,i,i
NC(=O)CSc1nc2ccccc2c(=O)[nH]1,i,i
COc1ccc(Br)cc1C1C2=C(CCCC2=O)Nc2nc3ccccc3n21 (configuration not stated),i,nt
Cc1ccc2[nH]c3c(=O)n(CCN4CCCCC4C)cnc3c2c1 (configuration not stated),i,i
O=C1c2cccc(F)c2C(=O)N1c1ccc(-c2nc3ccccc3o2)cc1,i,nt
Cn1ncc2c(N3CCN(CCO)CC3)ncnc21,nt,i
Cc1cc2c(NC(=O)Nc3ccc(C(C)(C)C)cc3)cccc2nn1,i,nt
Cc1c(C(=O)O)sc2ncnc(NCC3CCCO3)c12 (configuration not stated),nt,i
O=C(c1cccn2c(=O)c3cc(Cl)ccc3nc12)N1CCN(c2ccccc2)CC1,i,nt
Clc1ccc(-c2cnc3nonc3n2)cc1,i,i
COc1cccc(N2N=C(C(=O)c3ccccc3)S(=O)(=O)c3ccc(F)cc32)c1,i,i
COc1cc2ncc(S(=O)(=O)c3ccc(C)cc3)c(N3CCCC3)c2cc1OC,9.58,i
COc1ccccc1N1CSC2=C(C#N)C(c3ccccc3)CC(=O)N2C1 (configuration not stated),4.9,i
CC1CCN(C(=O)[C@H]2[C@@H]3C[C@@H]4[C@H]2C(=O)O[C@@H]4C3)CC1,i,i
Cc1ccc(Cn2c(=O)oc3ccc(C(=O)O)cc32)cc1,nt,i
CCOC(=O)c1cc(CO)cc(C(=O)OCC)c1,i,nt
SMILES,CDC25B CDK2 inh,TAR Tat displ
Cn1nnc2cc(-c3noc(CNC(=O)c4cccs4)n3)ccc21,nt,i
c1ccc(-n2ncc3c2ncn2nc(CSc4nc5ccccc5o4)nc32)cc1,i,nt
CC(C)c1ccc(NS(=O)(=O)c2ccc(C#N)cc2Cl)cc1,i,nt
O=S(=O)(Oc1cncc(Cl)c1)c1ccc(C(F)(F)F)cc1,i,nt
N#C/C(=C\Nc1ccc(OC(F)(F)F)cc1)C(=O)C1CC1,i,nt
O=C(CCCn1c(=O)c2cccn2c2cccnc21)NCCCN1CCc2ccccc2C1,nt,i
Cc1ccc(OCc2cc(=O)n3c4c(sc3n2)CCCC4)cc1,i,i
O=C(c1ccccc1)c1cn(Cc2ccccc2)c2ccccc2c1=O,i,nt
C=C/C(=C\C1=C(C)Sc2ccccc2N1CCCN(C)C)C(F)(F)F,nt,i
CC(C)CCNC(=O)c1ccc2c(=O)[nH]c3c(C(=O)NC4CCCC4)sc(=S)n3c2c1,nt,7.99
CCOC(=O)c1sc2ccc(NC(=O)c3ccccc3Cl)cc2c1C,i,nt
CC(=O)c1ccc(NC(=S)NC(NC(=O)c2cccc(Cl)c2)C(Cl)(Cl)Cl)cc1 (configuration not stated),3.17,nt
c1ccc(-c2ccc(C3Nc4cccc5cccc(c45)N3)cc2)cc1,i,i
Fc1ccc(-c2noc3ncnc(Nc4cccc(Cl)c4)c23)cc1,nt,i
O=C(CSc1ccsc1[N+](=O)[O-])Nc1ccc(Br)cc1F,i,13
O=C(c1ccc(F)cc1)c1cn(Cc2ccc(F)cc2)c2cc3c(cc2c1=O)OCO3,i,i
